Among all 68,000 compounds or so, about 2,700 (4%) showed an effect of 50% or more. Many of the other results were omitted from the sample, so strong results are more common in it than they were.

This experiment relates to Plasmodium berghei. The experiment is described as follows: Screen against P. berghei liver stage (PbLuc), transformed with Luciferase, at 2uM. The note with it: tested at 2 uM. It counts as functional, HepG2.
Turning to `Cc1cc(NCc2cc3n(n2)CCCN(S(C)(=O)=O)C3)ncn1`, the INHIBITION is -14.84%. Then `O=C(COc1coc(CN2CCOCC2)cc1=O)Nc1ccc(Cl)cc1`, with 16.49%; and `CCN1CCC(CNCc2c[nH]nc2C(C)(C)C)C1` (stereo not given), with 37.68%; and `COc1ccc(C(=O)NS(=O)(=O)c2cccc(C#N)c2)cc1`, with 66.2%. Then `CC(c1ccco1)N(C(=O)NCc1ccon1)C1CC1` (stereo not given), with 1.88%; and `COc1ccc(C(=O)N2CC(c3ccncc3)C2)c(OC)c1OC`, with 45.56%; and `CC(C)NC(=O)N(C)C(c1cccc(F)c1)c1ccccn1` (stereo not given), with -30.55%.

For the compound `O=C(NCc1ccc(Br)c(F)c1)Nc1cn[nH]c1`, the INHIBITION came to 2.31%. The value for `Cc1nn(CCO)c(C)c1CN1CCN(C2CCCCC2)C(=O)C1` was 57.21%; that for `CC1CCN(Cc2c(C(C)C)[nH]c3ncccc23)CC1` was -9.61%.

As to `Cc1ccc2c(c1)C1(CCNCC1)CC2NC1CC1` (stereo not given), the INHIBITION came out at 13.67%. Then `CCN1CC2(CCC1=O)CCN(CCc1nccn1C)CC2`, with 25.65%. With `NC(=O)NC(=O)CCSc1ccccc1Cl`, the INHIBITION worked out at 12.14%.

Take `CC(=O)N1CCC2(CCN(S(=O)(=O)c3ccccc3)CC2)C1`: the INHIBITION came to 11.18%.

With `c1ccc(O[C@H]2CO[C@@]3(CCN(Cc4ccc5c(c4)OCO5)C3)C2)nc1`, the INHIBITION came out at 40.83%. On to `CCOCC1c2c(cnn2CC2CC2)CCN1Cc1nccs1` (stereo not given), for which the INHIBITION is reported as 26.64%. Take `COCCCN1CC2(CCC1=O)CCN(Cc1cc(C)no1)CC2`: the INHIBITION is -7.23%. The value for `O=C1Nc2ccccc2CNC12CCN(CC1CCNC1)CC2` (stereo not given) was 21.69%; that for `COc1cccc(CCC2CCCN(C(=O)c3ccccn3)C2)c1` (stereo not given) was 26.74%; that for `Cc1csc(NC(=O)c2cnc(C3CCCN3)cn2)n1` (stereo not given) was 14.47%. Then `COc1cc(C(=O)N(Cc2cnn(C)c2)C(C)C)ccc1OC(C)C`, with -31.57%; and `Cc1c(C(C)NC2CSCCSC2)cnn1-c1ccc(F)cc1F` (stereo not given), with 81.59%; and `Cc1cccc(C(C(=O)NCCCc2nnc3ccccn23)N(C)C)c1` (stereo not given), with -0.59%.

As to `Cn1c(N2CCOCC2)nc2cc(C(=O)N3CCC(O)(CO)C3)ccc21` (stereo not given), the INHIBITION is given as -2.63%. Then `CCCN(CCC)C1(Cc2cc(-c3cccc(O)c3)on2)COC1`, with 50.72%. As for `COCCN1C[C@H]2CCN(C(=O)c3cc(C)on3)CC[C@H]2S1(=O)=O`, the INHIBITION came out at 63.35%. Then `O=C1NCCCCC1Sc1nnc(C2CC2)n1C1CC1` (stereo not given), with 58.24%; and `CC(C)=CCN1C[C@@H]2CC[C@H]1CN(Cc1coc(C)n1)C2`, with -60.75%; and `c1cc(-c2c[nH]c([C@@H]3COCCN3C3CCOCC3)n2)ccn1`, with 30.63%. The value for `Oc1cccc(CN2CCN(C3CCc4ccccc4C3)CC2)c1` (stereo not given) was -5.87%; that for `CCCN(Cc1ccc(C#N)cc1)Cc1nnsc1Cl` was 20.14%; that for `COc1c[nH]c(C(=O)N2CCN(c3ccc(Cl)cc3)CC2)cc1=O` was 5.28%. Then `CC1=C(CCN2C[C@H](O)[C@@H](N3CCOCC3)C2)C(C)(C)CCC1`, with -57.94%; and `c1cnn(CC2CCCN2c2ncnc3ccsc23)c1` (stereo not given), with -16.42%; and `CCNC(=O)N(C)C(c1ccccc1)c1ccccn1` (stereo not given), with -18.26%.

Take `Cc1ccc(OCC(=O)NC2CCN(S(C)(=O)=O)CC2)cc1`: the INHIBITION is reported as 30.88%. The value for `COC(=O)c1sccc1NC(=O)C1CCCN1C(=O)c1ccco1` (stereo not given) was -16.52%; that for `Cc1ccc(-c2noc(CN3CC(n4cc(C)cn4)C3)n2)cc1` was -21.39%. Then `COc1c(C2CCCN2C(=O)c2cc(C)on2)c(C)nn1C` (stereo not given), with 51.94%; and `Cc1ccc(NC2CCN(C(=O)c3ccc(C)o3)CC2)nn1`, with -47.54%. Turning to `Cc1nc(N2CCN(C(=O)C3CC3)CC2)c2c(n1)c(C)nn2C`, the INHIBITION is 51.57%. Consider `CC(C)n1nc(O)c2c1NC(=O)CSC2c1cnn(C)c1` (stereo not given), for which the INHIBITION is recorded as 6.9%. As to `Cc1nn(CC(=O)Nc2ccc(F)cc2)c(N)c1C#N`, the INHIBITION is listed as 58.12%. Then `CS(=O)(=O)c1nccn1Cc1ccncc1`, with -52.32%; and `CCN(C)c1ncnc2c1CCN(Cc1ccc(OC)cc1)CC2`, with 7.86%; and `Cc1noc(COCC(=O)N2CCCC(c3nccs3)C2)n1` (stereo not given), with -7.96%. The value for `CSC(C)C(=O)NS(=O)(=O)c1ccc(F)c(C(F)(F)F)c1` (stereo not given) was 51.48%; that for `O=C(Cc1cccs1)NCC(=O)Nc1cn[nH]c1` was 28.49%. Then `CCc1nc(CC(=O)N2CCC(C(=O)N3CCCC3)CC2)cs1`, with -30.23%. Turning to `CCn1cc(CN2C[C@@H]3CC[C@H]2CN(C(=O)c2ccncc2)C3)cn1`, the INHIBITION is listed as -23.16%.

The record behind these values is ChEMBL document CHEMBL4513216, “Probing the Open Global Health Chemical Diversity Library for Multistage-Active Starting Points for Next-Generation Antimalarials” (ACS Infect Dis, 2020).
